PubChem BioAssay (NCI)
This is part of a sample that, as a whole, favours compounds with a hit. Of some 79,000 tested, about 15% had one in any assay. Rule as the data show it: active = growth inhibition above about 70%; inactive = the rest.

Tests used:
[1] = NCI Yeast Anticancer Drug Screen. Data for the rad50 strain (AID 155);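 also: 0% = growth of vehicle-only cultures of the same strain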; settings: S. cerevisiae rad50 strain growth inhibition; at 50.0 µM; stronger effect = higher value
Summary of the method: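 Growth of the mutant yeast was measured after compound exposure and referenced to vehicle-treated cultures.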

[2] = NCI Yeast Anticancer Drug Screen. Data for the mec2-1 strain (AID 157); settings: S. cerevisiae mec2-1 strain, at 50.0 µM, stronger effect = higher value
Summary of the method: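 Each compound was tested on mec2-1 yeast, a strain altered in DNA damage repair or cell cycle control. Growth inhibition is reported relative to vehicle.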

[3] = NCI Yeast Anticancer Drug Screen. Data for the sgs1 mgt1 strain (AID 161);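 also: 0% = growth of cultures given vehicle only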; settings: S. cerevisiae sgs1 mgt1 strain, at 50.0 µM, stronger effect = higher value
Summary of the method: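 Inhibition of yeast growth, normalised to vehicle-treated controls, is reported for a strain bearing genetic alterations in DNA damage repair.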

[4] = NCI Yeast Anticancer Drug Screen. Data for the cln2 rad14 strain (AID 165);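 also: 0% = growth equal to vehicle treated cultures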; settings: S. cerevisiae cln2 rad14 strain, at 50.0 µM, stronger effect = higher value
Summary of the method: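 Test compounds were added to cln2 rad14 yeast cultures; inhibition of growth was then determined by comparison with vehicle treatment.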

[5] = NCI Yeast Anticancer Drug Screen. Data for the bub3 strain (AID 167); settings: S. cerevisiae bub3 mutant strain, at 50.0 µM, stronger effect = higher value
Summary of the method: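 Whole-cell yeast assay. The mutant strain was incubated with compounds, and growth inhibition was determined by comparison with vehicle-treated cells.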

[6] = NCI Yeast Anticancer Drug Screen. Data for the mlh1 rad18 strain (AID 175); settings: S. cerevisiae mlh1 rad18 strain growth inhibition; at 50.0 µM; stronger effect = higher value
Summary of the method: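 Inhibition values reflect reduced growth of mutant yeast versus vehicle-treated controls following compound exposure; the mutations affect DNA damage repair.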

Measured: growth inhibition

Cn1c(=O)c2[nH]c(N(CCO)N=O)nc2n(C)c1=O
inactive: [1] -9.25% | [2] -8.2% | [3] -4.25% | [4] -7.35% | [5] 13.3% | [6] -26.4%

CCC(C(=O)O)C1=CCCc2c(C)ccc(C)c21 (configuration not stated)
inactive: [1] 23.6% | [2] 13.2% | [3] 21.6% | [4] 25.3% | [5] 11.7% | [6] 23.2%

CC(C)N(C(=S)/N=C1/SC(C)S(=O)(=O)N1C)C(C)C (configuration not stated)
inactive: [1] -4.95% | [2] 13.6% | [3] -5.95% | [4] -4.5% | [5] -10.8% | [6] 5.45%

O=C(/C=C/c1ccccc1)Cc1nc2nnc(NC(=O)Nc3ccc(Cl)cc3)n2[nH]c1=O
inactive: [1] -9.15% | [2] 1.85% | [3] 1.5% | [4] -8.05% | [5] 6.15% | [6] 4.65%

Cc1ccnc(-n2c(N)cc(=O)[nH]c2=S)c1
inactive: [1] -7.15% | [2] 1.3% | [3] 10.6% | [4] -17.4% | [5] 27.6% | [6] 5.55%

CC(=O)c1cc2c(cc1C)CCCC2(C)C
inactive: [1] 0.95% | [2] -3.8% | [3] -2.4% | [4] -1.5% | [5] 4.4% | [6] 1.35%

CC1(C)Cc2ccccc2C(C)(Cl)C(=O)N1 (configuration not stated)
inactive: [1] -10.8% | [2] 0.3% | [3] 6.4% | [4] 17.9% | [5] -26.9% | [6] 17.8%

O=C(/C=C/NC(=O)OCc1ccccc1)OCc1ccccc1
inactive: [1] 9.35% | [2] -5.5% | [3] -0.9% | [4] 17.1% | [5] 3.55% | [6] 0.95%

COC(=O)CN(c1ccc(C#N)c2ccccc12)S(=O)(=O)c1ccccc1
inactive: [1] 32.4% | [2] -2.35% | [3] 3.7% | [4] -4.9% | [5] 4.25% | [6] 1.45%

CC(=O)SC1CC2CCC1C2 (configuration not stated)
inactive: [1] 0.75% | [2] -18.2% | [3] -17.4% | [4] 9.95% | [5] -19.7% | [6] 15.7%

ClC1=C(Cl)C2(Cl)CC1(Cl)C1CCCCC12 (configuration not stated)
inactive: [1] 18.9% | [2] -10.4% | [3] 21.4% | [4] -17.4% | [5] 16.6% | [6] -10.6%

CC(C)OC(CCC#N)c1ccccc1 (configuration not stated)
inactive: [1] -20.1% | [2] -48.6% | [3] -33.3% | [4] -8.3% | [5] -32.9% | [6] -34.1%

O=C(O)c1cc(Nc2nc(Cl)nc(Cl)n2)ccc1-c1c2ccc(=O)cc-2oc2cc(O)ccc12
inactive: [1] 37.2% | [2] 21.3% | [3] 22.7% | [4] 10% | [5] -1.15% | [6] 49.5%

Cc1ccc2nc(C)cc(N=[N+]=[N-])c2c1
inactive: [1] -35.6% | [2] -21.8% | [3] -17.1% | [4] -58.9% | [5] -2.2% | [6] -11.5%

CCCCC1SC(N)=NC1=O (configuration not stated)
inactive: [1] 14.9% | [2] -2.35% | [3] 12.5% | [4] 53.2% | [5] 3.9% | [6] -17.7%

O=C(O)C#Cc1ccc(Cl)cc1
inactive: [1] -20.1% | [2] -23.8% | [3] -17.6% | [4] -9.05% | [5] -24.4% | [6] -13.6%

C=CCOC(=O)CC
inactive: [1] 5.95% | [2] -13.2% | [3] -13% | [4] -6.05% | [5] -15.4% | [6] -10%

C/C(CC(=O)Nc1ccc(Cl)cc1)=N\NC(N)=S
inactive: [1] -7.95% | [2] -4.65% | [3] 9.6% | [4] 20.4% | [5] -3.75% | [6] -0.6%

CCOc1ccc(/C=C2\CCc3ccccc3C2=O)cc1
inactive: [1] 16.4% | [2] 16.6% | [3] 22.7% | [4] 20.9% | [5] 26.9% | [6] 21.6%

O=S1(=O)OCOS(=O)(=O)OCO1
inactive: [1] -24.9% | [2] -28.6% | [3] -14.2% | [4] -4.8% | [5] -13.8% | [6] -19.9%

COc1ccc(-c2c(O)c3cccc(-c4ccccc4)c3oc2=O)cc1
inactive: [1] 2.7% | [2] 6.7% | [3] -2.9% | [4] 2.95% | [5] 15% | [6] 7.5%

O=C(NC(CSSCC(NC(=O)OCc1ccccc1)C(=O)O)C(=O)O)OCc1ccccc1 (configuration not stated)
inactive: [1] -8.6% | [2] -31.4% | [3] -2.4% | [4] -4.1% | [5] -33% | [6] -25.2%

COc1ccc(C(C)=O)c(OC(C)=O)c1OC(C)=O
inactive: [1] 4.05% | [2] 0.95% | [3] 6.25% | [4] 10% | [5] 5.8% | [6] 17.2%

O=[N+]([O-])c1ccc(/C=N\NC(=S)Nc2ccc3cn[nH]c3c2)cc1
inactive: [1] 19.9% | [2] 14.6% | [3] 7.6% | [4] -1.7% | [5] 17.4% | [6] -9.65%

CCOC(=O)c1ccc(N2C(=O)C(Cl)(c3ccccc3)C2c2ccco2)cc1 (configuration not stated)
inactive: [1] 16.2% | [2] 9.85% | [3] -1.65% | [4] 9.1% | [5] 12.4% | [6] 10.5%

O=C(NNC(=O)c1ccncc1)c1ccncc1
inactive: [1] -22.9% | [2] 1.2% | [3] -9.45% | [4] -30.3% | [5] -2.4% | [6] -23.9%

CC(C)(O)c1cc2nc3ccccc3nc2n1CCO
inactive: [1] -19.6% | [2] -22.4% | [3] 8.45% | [4] 4.25% | [5] 4.25% | [6] -14.4%

CC(C)C(NC(=O)c1ccccc1C(=O)O)c1ccccc1 (configuration not stated)
inactive: [1] 6.3% | [2] -7.35% | [3] 7.1% | [4] 4.45% | [5] 29.6% | [6] -3.7%

C/C=C/C(=O)OC1CCCC1
inactive: [1] 30.9% | [2] 11.7% | [3] 23.6% | [4] 18.9% | [5] 10% | [6] 23.9%

Cc1ccc(NC(=O)CCc2cc(C(C)(C)C)nc(=S)[nH]2)cc1C
inactive: [1] -36.6% | [2] -27.5% | [3] -46.5% | [4] -30.6% | [5] -35.8% | [6] -34%

O=P(O)(O)OC1C(OP(=O)(O)O)C(OP(=O)(O)O)C(OP(=O)(O)O)C(OP(=O)(O)O)C1OP(=O)(O)O.[Cu+2] (configuration not stated)
inactive: [1] -18.1% | [2] -18.8% | [3] -14.7% | [4] -10.9% | [5] -9% | [6] -19.4%

CC(=O)Nc1ccc(NC(=O)c2ccccc2Cl)cc1
inactive: [1] -0.45% | [2] -9.15% | [3] 4.7% | [4] -6.6% | [5] 10.9% | [6] -33.1%

CCN(CC)CCOC(=O)c1noc2cc([N+](=O)[O-])ccc12
inactive: [1] 0.7% | [2] 12.9% | [3] -1.25% | [4] -23.7% | [5] 5% | [6] 9.85%

CCN(CC)CCCNc1ccnc2ccc(Cl)cc12
inactive: [1] -9.9% | [2] -15.6% | [3] 5.45% | [4] -17.9% | [5] 13.9% | [6] 2.55%

CCN(CC)C(=S)SCCO
inactive: [1] -4.3% | [2] -11.2% | [3] 6.15% | [4] -9.7% | [5] -3.5% | [6] -1.65%

O=C(c1ccccc1)C1(Cl)CCCCC1
inactive: [1] -9.95% | [2] -12.6% | [3] -10.8% | [4] -8.45% | [5] -5.15% | [6] 15.6%

CC1(C)CC(=O)C(/C=N/C(N)=S)=C(O)C1
inactive: [1] -20.3% | [2] -52.1% | [3] -13.8% | [4] 6.2% | [5] -0.85% | [6] -31.6%
